{
  "source": "the supplement of paper PMC11732987",
  "about": "“Enantioselective OTUD7B fragment discovery through chemoproteomics screening and high-throughput optimisation” (Communications Chemistry, 2025)",
  "note": "Unmarked numbers belong to inactive results.",
  "data": [
    {"compound": "ClCC(=O)N1CCC(CC#N)C1", "assay": "log2 ratio of Biotin-Ahx-Ub-VS probe labelling (compound/DMSO); higher = less target engagement, active = hit call of the paper (q ≤ 0.05, log2 ratio ≤ -1)", "conditions": "compound concentration: 50uM; treatment time: 3 h", "description": "(§1)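 Round 2 competitive ABPP in HEK293T lysate. Purified HTC-D2B compounds were tested at 50 and 200 µM for 3 h, followed by Biotin-Ahx-Ub-VS enrichment and diaPASEF LC-MS/MS. Values are the average log2 ratio (compound/DMSO) from an unpaired t-test (n=3 treated, n=26 DMSO).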", "values": [
      {"target": "USP12 (UniProt O75317)", "log2 ratio of Biotin-Ahx-Ub-VS probe labelling": -0.0667},
      {"target": "UniProt Q9UGI0", "sequence (Q9UGI0 whole entry)": "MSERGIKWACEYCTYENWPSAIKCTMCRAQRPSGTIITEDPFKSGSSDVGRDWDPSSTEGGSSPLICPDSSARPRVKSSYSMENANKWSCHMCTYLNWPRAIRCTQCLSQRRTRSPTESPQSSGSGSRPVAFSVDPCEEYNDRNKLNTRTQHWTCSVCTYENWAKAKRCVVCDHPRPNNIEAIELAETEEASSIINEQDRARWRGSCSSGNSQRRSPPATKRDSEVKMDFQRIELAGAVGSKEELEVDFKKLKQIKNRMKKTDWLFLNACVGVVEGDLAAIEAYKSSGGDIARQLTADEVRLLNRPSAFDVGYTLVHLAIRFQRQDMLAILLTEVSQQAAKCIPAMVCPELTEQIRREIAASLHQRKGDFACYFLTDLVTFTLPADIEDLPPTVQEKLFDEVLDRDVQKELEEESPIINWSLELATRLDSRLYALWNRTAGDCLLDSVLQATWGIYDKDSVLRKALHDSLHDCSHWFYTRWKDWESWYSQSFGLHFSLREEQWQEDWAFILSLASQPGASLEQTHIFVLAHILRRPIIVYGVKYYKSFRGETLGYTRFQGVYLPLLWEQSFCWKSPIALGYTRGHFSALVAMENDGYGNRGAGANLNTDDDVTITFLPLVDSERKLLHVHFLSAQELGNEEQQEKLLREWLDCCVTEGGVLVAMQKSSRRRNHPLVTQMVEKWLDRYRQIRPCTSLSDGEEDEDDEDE", "log2 ratio of Biotin-Ahx-Ub-VS probe labelling": -0.025},
      {"target": "YOD1 (UniProt Q5VVQ6)", "log2 ratio of Biotin-Ahx-Ub-VS probe labelling": -0.225},
      {"target": "OTUB1 (UniProt Q96FW1)", "log2 ratio of Biotin-Ahx-Ub-VS probe labelling": -0.024},
      {"target": "FAM105A (UniProt Q9NUU6)", "sequence (Q9NUU6 whole entry)": "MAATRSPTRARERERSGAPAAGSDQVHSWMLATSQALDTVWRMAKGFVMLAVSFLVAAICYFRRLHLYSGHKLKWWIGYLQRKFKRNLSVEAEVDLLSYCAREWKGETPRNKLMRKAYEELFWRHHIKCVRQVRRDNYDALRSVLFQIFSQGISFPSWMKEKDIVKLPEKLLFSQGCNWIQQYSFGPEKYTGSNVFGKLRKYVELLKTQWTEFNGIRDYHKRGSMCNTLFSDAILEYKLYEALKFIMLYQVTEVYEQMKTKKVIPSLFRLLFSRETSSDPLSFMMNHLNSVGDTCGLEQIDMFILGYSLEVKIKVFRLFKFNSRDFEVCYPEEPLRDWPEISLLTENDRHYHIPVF", "log2 ratio of Biotin-Ahx-Ub-VS probe labelling": -0.103},
      {"target": "USP16 (UniProt Q9Y5T5)", "log2 ratio of Biotin-Ahx-Ub-VS probe labelling": -0.133},
      {"target": "USP15 (UniProt Q9Y4E8)", "log2 ratio of Biotin-Ahx-Ub-VS probe labelling": -0.281},
      {"target": "USP7 (UniProt Q93009)", "log2 ratio of Biotin-Ahx-Ub-VS probe labelling": -0.141},
      {"target": "USP24 (UniProt Q9UPU5)", "log2 ratio of Biotin-Ahx-Ub-VS probe labelling": -0.155},
      {"target": "USP14 (UniProt P54578)", "sequence (P54578 whole entry)": "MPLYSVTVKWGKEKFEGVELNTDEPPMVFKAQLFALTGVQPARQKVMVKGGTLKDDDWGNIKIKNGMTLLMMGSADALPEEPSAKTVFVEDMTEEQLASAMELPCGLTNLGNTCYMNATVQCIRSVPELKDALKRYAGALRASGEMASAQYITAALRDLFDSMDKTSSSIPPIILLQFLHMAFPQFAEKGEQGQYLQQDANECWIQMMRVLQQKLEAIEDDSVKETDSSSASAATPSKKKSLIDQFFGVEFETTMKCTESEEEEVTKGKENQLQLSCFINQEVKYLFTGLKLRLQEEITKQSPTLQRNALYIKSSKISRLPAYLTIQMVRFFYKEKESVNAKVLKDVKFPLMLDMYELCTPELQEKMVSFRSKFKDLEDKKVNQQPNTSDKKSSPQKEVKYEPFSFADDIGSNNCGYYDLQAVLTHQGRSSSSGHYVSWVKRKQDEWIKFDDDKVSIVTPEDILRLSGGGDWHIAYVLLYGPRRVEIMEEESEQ", "log2 ratio of Biotin-Ahx-Ub-VS probe labelling": -0.25},
      {"target": "UniProt Q9P2H5", "sequence (Q9P2H5 whole entry)": "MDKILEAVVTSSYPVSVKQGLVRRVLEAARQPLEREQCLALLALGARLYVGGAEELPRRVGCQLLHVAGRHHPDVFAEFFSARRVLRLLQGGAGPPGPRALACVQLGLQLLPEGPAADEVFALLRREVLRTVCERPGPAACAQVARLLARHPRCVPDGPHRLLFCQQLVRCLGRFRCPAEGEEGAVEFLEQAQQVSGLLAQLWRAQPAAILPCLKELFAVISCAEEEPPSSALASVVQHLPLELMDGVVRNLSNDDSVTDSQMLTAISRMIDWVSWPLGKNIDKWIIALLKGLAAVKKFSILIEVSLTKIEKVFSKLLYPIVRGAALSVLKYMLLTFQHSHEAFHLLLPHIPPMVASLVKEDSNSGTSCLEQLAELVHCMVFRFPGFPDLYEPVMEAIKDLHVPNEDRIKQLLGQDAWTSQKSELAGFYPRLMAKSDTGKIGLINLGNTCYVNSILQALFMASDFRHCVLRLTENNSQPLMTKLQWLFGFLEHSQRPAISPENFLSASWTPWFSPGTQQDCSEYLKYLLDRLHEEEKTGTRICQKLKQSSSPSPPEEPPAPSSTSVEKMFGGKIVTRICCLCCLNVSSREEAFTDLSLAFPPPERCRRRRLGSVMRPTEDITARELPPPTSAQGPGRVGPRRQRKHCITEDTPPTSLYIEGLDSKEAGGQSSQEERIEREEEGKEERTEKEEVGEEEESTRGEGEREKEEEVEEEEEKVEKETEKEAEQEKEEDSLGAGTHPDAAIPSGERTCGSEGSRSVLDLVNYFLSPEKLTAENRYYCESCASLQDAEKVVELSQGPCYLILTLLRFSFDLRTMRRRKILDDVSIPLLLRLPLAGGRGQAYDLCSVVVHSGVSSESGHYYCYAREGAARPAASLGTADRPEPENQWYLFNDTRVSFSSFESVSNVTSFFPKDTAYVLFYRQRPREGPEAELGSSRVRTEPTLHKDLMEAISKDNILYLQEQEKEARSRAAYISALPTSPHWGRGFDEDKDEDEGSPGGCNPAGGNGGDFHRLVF", "log2 ratio of Biotin-Ahx-Ub-VS probe labelling": -0.115},
      {"target": "USP5 (UniProt P45974)", "log2 ratio of Biotin-Ahx-Ub-VS probe labelling": -0.0602},
      {"target": "UCHL3 (UniProt P15374)", "log2 ratio of Biotin-Ahx-Ub-VS probe labelling": -0.263},
      {"target": "EIF3F (UniProt O00303)", "log2 ratio of Biotin-Ahx-Ub-VS probe labelling": -0.172},
      {"target": "USP25 (UniProt Q9UHP3)", "log2 ratio of Biotin-Ahx-Ub-VS probe labelling": -0.617},
      {"target": "USP19 (UniProt O94966)", "log2 ratio of Biotin-Ahx-Ub-VS probe labelling": -0.285},
      {"target": "EIF3H (UniProt O15372)", "log2 ratio of Biotin-Ahx-Ub-VS probe labelling": 0.0416},
      {"target": "UCHL1 (UniProt P09936)", "sequence (P09936 whole entry, looked up)": "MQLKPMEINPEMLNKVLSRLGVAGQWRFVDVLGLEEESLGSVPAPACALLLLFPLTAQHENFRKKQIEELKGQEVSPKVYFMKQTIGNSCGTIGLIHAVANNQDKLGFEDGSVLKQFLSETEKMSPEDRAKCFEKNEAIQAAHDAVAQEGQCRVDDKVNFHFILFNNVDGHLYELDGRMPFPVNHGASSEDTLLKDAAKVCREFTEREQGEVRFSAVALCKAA", "log2 ratio of Biotin-Ahx-Ub-VS probe labelling": -0.297},
      {"target": "OTUD4 (UniProt Q01804)", "sequence (Q01804 whole entry)": "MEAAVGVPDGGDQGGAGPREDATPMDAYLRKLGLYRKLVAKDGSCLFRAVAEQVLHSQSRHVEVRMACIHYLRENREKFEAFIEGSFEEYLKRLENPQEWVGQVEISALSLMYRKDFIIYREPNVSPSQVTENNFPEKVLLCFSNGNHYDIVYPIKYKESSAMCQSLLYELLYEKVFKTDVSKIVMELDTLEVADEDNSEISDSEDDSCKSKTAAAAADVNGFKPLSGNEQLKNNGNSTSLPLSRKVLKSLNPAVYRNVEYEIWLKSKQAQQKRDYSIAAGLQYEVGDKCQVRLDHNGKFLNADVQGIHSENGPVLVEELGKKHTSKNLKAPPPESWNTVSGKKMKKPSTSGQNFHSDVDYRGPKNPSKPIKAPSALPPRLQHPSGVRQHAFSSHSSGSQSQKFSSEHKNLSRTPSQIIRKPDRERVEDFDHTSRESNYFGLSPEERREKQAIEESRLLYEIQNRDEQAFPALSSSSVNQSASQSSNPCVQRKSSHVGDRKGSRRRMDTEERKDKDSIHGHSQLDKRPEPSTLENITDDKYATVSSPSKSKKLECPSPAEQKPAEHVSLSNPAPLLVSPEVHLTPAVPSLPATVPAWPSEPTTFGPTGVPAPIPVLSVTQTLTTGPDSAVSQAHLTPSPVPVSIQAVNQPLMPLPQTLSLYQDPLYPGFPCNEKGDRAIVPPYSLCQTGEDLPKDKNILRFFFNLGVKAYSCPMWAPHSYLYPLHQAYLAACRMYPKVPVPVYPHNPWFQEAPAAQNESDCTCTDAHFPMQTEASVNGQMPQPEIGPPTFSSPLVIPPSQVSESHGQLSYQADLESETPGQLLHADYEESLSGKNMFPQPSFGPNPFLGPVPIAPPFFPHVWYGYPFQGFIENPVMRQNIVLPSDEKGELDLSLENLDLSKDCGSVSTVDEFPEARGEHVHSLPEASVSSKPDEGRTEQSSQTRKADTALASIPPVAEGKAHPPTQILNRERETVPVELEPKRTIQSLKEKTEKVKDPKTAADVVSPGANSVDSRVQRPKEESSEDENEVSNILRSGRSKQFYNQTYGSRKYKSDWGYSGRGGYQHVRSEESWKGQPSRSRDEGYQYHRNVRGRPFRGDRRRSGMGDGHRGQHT", "log2 ratio of Biotin-Ahx-Ub-VS probe labelling": -0.19},
      {"target": "USP36 (UniProt Q9P275)", "sequence (Q9P275 whole entry)": "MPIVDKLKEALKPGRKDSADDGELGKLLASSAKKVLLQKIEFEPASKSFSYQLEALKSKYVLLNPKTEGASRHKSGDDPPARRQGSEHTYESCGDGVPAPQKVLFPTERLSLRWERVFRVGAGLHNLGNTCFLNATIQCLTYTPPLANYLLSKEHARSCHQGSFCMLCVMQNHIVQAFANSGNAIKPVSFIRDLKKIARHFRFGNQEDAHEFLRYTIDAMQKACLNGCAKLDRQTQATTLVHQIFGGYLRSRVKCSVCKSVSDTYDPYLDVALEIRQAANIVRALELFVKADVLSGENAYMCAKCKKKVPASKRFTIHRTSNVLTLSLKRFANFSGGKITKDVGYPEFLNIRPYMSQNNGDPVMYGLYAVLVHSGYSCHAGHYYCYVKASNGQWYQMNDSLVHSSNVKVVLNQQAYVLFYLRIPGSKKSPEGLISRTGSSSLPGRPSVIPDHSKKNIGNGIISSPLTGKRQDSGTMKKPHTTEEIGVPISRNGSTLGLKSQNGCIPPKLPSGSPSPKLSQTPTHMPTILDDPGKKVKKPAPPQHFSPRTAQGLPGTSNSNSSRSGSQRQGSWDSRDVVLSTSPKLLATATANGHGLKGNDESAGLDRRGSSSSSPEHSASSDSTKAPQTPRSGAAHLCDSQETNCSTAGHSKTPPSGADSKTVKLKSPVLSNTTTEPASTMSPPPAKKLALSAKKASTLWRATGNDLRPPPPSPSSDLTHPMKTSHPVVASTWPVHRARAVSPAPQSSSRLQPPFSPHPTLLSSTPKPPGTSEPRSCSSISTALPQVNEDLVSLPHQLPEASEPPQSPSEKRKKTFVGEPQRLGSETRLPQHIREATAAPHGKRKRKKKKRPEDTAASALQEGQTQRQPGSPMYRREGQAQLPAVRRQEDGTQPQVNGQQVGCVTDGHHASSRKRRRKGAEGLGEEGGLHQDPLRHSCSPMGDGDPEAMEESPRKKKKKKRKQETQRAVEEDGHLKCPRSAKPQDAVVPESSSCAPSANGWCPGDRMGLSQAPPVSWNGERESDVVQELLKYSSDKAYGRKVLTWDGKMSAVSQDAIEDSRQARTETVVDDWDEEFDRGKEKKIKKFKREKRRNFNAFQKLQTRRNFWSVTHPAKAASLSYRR", "log2 ratio of Biotin-Ahx-Ub-VS probe labelling": -0.193}
    ]},
    {"compound": "ClCC(=O)N1CCC(CC#N)C1", "assay": "log2 ratio of Biotin-Ahx-Ub-VS probe labelling (compound/DMSO); higher = less target engagement, active = hit call of the paper (q ≤ 0.05, log2 ratio ≤ -1)", "conditions": "compound concentration: 200uM; treatment time: 3 h", "description": "as §1", "values": [
      {"target": "USP12 (UniProt O75317)", "log2 ratio of Biotin-Ahx-Ub-VS probe labelling": -0.647},
      {"target": "UniProt Q9UGI0", "log2 ratio of Biotin-Ahx-Ub-VS probe labelling": -0.16},
      {"target": "YOD1 (UniProt Q5VVQ6)", "log2 ratio of Biotin-Ahx-Ub-VS probe labelling": 0.00802},
      {"target": "OTUB1 (UniProt Q96FW1)", "log2 ratio of Biotin-Ahx-Ub-VS probe labelling": -0.102},
      {"target": "FAM105A (UniProt Q9NUU6)", "log2 ratio of Biotin-Ahx-Ub-VS probe labelling": 0.0672},
      {"target": "USP16 (UniProt Q9Y5T5)", "log2 ratio of Biotin-Ahx-Ub-VS probe labelling": -0.669},
      {"target": "USP15 (UniProt Q9Y4E8)", "log2 ratio of Biotin-Ahx-Ub-VS probe labelling": -0.268},
      {"target": "USP7 (UniProt Q93009)", "log2 ratio of Biotin-Ahx-Ub-VS probe labelling": -0.201},
      {"target": "USP24 (UniProt Q9UPU5)", "log2 ratio of Biotin-Ahx-Ub-VS probe labelling": -0.576},
      {"target": "USP14 (UniProt P54578)", "log2 ratio of Biotin-Ahx-Ub-VS probe labelling": 0.0716},
      {"target": "UniProt Q9P2H5", "log2 ratio of Biotin-Ahx-Ub-VS probe labelling": 0.00502},
      {"target": "USP5 (UniProt P45974)", "log2 ratio of Biotin-Ahx-Ub-VS probe labelling": 0.0332},
      {"target": "UCHL3 (UniProt P15374)", "log2 ratio of Biotin-Ahx-Ub-VS probe labelling": -0.193},
      {"target": "EIF3F (UniProt O00303)", "log2 ratio of Biotin-Ahx-Ub-VS probe labelling": 0.14},
      {"target": "USP25 (UniProt Q9UHP3)", "log2 ratio of Biotin-Ahx-Ub-VS probe labelling": "-2.11 (active)"},
      {"target": "USP19 (UniProt O94966)", "log2 ratio of Biotin-Ahx-Ub-VS probe labelling": -0.557},
      {"target": "EIF3H (UniProt O15372)", "log2 ratio of Biotin-Ahx-Ub-VS probe labelling": 0.0793},
      {"target": "UCHL1 (UniProt P09936)", "log2 ratio of Biotin-Ahx-Ub-VS probe labelling": -0.13},
      {"target": "OTUD4 (UniProt Q01804)", "log2 ratio of Biotin-Ahx-Ub-VS probe labelling": -0.226},
      {"target": "USP36 (UniProt Q9P275)", "log2 ratio of Biotin-Ahx-Ub-VS probe labelling": 0.0225}
    ]}
  ]
}
